# Measurements taken from PubChem BioAssay (Tox21).
# Values joined by “and” are separate entries in the source; they are usually repeats but may differ in a detail not shown here. Equal values may be shown once. Inconclusive results are not listed. Where a call stands in place of a potency, no number is given. Where a structure was tested more than once in an assay, its records may differ in their call. Active and inactive are the calls of the source. Unless noted, calls come from the whole dose curve; as a rule, active = well fitted curve in the direction sought with a large enough effect in the repeat runs; inconclusive = weak or mixed curves; inactive = no such curve, though single readings can be large; an effect the other way counts as inactive or inconclusive.
# Legend:
# [1] = qHTS assay to identify small molecule agonists of the hypoxia (HIF-1) signaling pathway - cell viability counter screen (AID 1224844; calls by dose curve; note: nearly all actives have a fitted effect of over 50% in size; note: potency is the fitted concentration of half-maximal effect)
# Method in brief: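 Viability counter screen: HRE-bla ME-180 cells plated 5 hrs before compound addition, treated 17 hrs at 37C and 5% CO2, then CellTiter-Glo added after the FRET reporter read; luminescence after 30 min.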
# [2] = qHTS assay to identify small molecule agonists of H2AX (AID 1224845; active = well fitted activation curve with a large enough effect in the signal ratio in the repeat runs, not every such curve was filed as active; the % refers to the signal ratio; note: potency is the fitted concentration of half-maximal effect)
# Method in brief: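 Wild-type CHO-K1 cells, plated overnight, exposed 3hr at 37C to 15 concentrations (0.76% DMSO final). Lysed, then HTRF anti-pH2AX (S139) cryptate and anti-H2AX-d2 antibodies, 24 hr room temperature; 665/620 nm emission read.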
# [3] = qHTS assay to identify small molecule agonists of H2AX - cell viability counter screen (AID 1224847; calls by dose curve; note: nearly all actives have a fitted effect of over 30% in size; note: potency is the fitted concentration of half-maximal effect)
# Method in brief: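 Viability of CHO-K1 (wild type) cells after 3 hr compound exposure was measured by CellTiter-Glo luminescence.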
# [4] = qHTS RealTime-Glo MT Cell Viability Assay in HepG2 cells - 24 hour (AID 1224867); note: nearly all actives have a fitted effect of over 50% in size; note: potency is the fitted concentration of half-maximal effect
# Method in brief: (§1)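 Cell number in HepG2 cultures estimated from NanoLuc luminescence generated by metabolic reduction of a prosubstrate by living cells. The homogeneous, nonlytic format allowed repeated reads at 0, 8, 16, 24, 32 and 40 h of compound exposure.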
# [5] = qHTS RealTime-Glo MT Cell Viability Assay in HEK293 cells - 32 hour (AID 1224868); note: nearly all actives have a fitted effect of over 50% in size; note: potency is the fitted concentration of half-maximal effect
# Method in brief: (§2)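 Homogeneous bioluminescent viability format in HEK293 cells (600 cells/well). Following 5 h at 37 C/5% CO2, 23 nL compound was pintooled; the signal was measured repeatedly during 40 h incubation.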
# [6] = A CellTox Green Cytotoxicity Assay to monitor cytotoxicity in HEK293 cells - 0 hour (AID 1224869); note: nearly all actives have a fitted effect of over 50% in size
# Method in brief: (§3)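 Dead-cell fluorescence measured kinetically: asymmetric cyanine dye, HEK293, 600 cells/well, 5 h settle, 23 nL cpd/DMSO, 37 C, reads 0–40 h every 8 h.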
# [7] = qHTS RealTime-Glo MT Cell Viability Assay in HepG2 cells - 40 hour (AID 1224870); note: nearly all actives have a fitted effect of over 50% in size; note: potency is the fitted concentration of half-maximal effect
# Method in brief: (§4)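 HepG2 cells (600/well) mixed with RealTime-Glo MT reagent, settled 5 h at 37 C/5% CO2 before compound addition. Nonlytic NanoLuc luminescence from viable-cell prosubstrate reduction read repeatedly during 40 h treatment at 37 C.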
# [8] = A CellTox Green Cytotoxicity Assay to monitor cytotoxicity in HEK293 cells - 40 hour (AID 1224871); note: nearly all actives have a fitted effect of over 45% in size; note: potency is the fitted concentration of half-maximal effect
# Method in brief: as §3
# [9] = qHTS RealTime-Glo MT Cell Viability Assay in HEK293 cells - 16 hour (AID 1224872); note: nearly all actives have a fitted effect of over 50% in size; note: potency is the fitted concentration of half-maximal effect
# Method in brief: as §2
# [10] = qHTS RealTime-Glo MT Cell Viability Assay in HepG2 cells - 8 hour (AID 1224873); note: nearly all actives have a fitted effect of over 55% in size; note: potency is the fitted concentration of half-maximal effect
# Method in brief: as §4
# [11] = qHTS RealTime-Glo MT Cell Viability Assay in HEK293 cells - 40 hour (AID 1224874); conditions: RealTime-Glo luminescence; max response: stronger effect = lower value; note: nearly all actives have a fitted effect of over 50% in size; note: potency is the fitted concentration of half-maximal effect
# Method in brief: (§5)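 600 HEK293 cells per well, dispensed already mixed with RealTime-Glo MT reagents. Compound dosing came 5 h later. The same wells were read for luminescence at 0, 8, 16, 24, 32 and 40 h of exposure at 37 C.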
# [12] = A CellTox Green Cytotoxicity Assay to monitor cytotoxicity in HEK293 cells - 24 hour (AID 1224875); note: nearly all actives have a fitted effect of over 45% in size; note: potency is the fitted concentration of half-maximal effect
# Method in brief: as §3
# [13] = A CellTox Green Cytotoxicity Assay to monitor cytotoxicity in HepG2 cells - 16 hour (AID 1224876); note: nearly all actives have a fitted effect of over 45% in size; note: potency is the fitted concentration of half-maximal effect
# Method in brief: (§6)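 First, HepG2 cells (600/well) mixed with reagent were plated; second, after 5 h at 37 C they received compounds via pintool; third, fluorescence was measured at 0 h through 40 h at 8 h intervals.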
# [14] = qHTS RealTime-Glo MT Cell Viability Assay in HepG2 cells - 32 hour (AID 1224877); note: nearly all actives have a fitted effect of over 55% in size; note: potency is the fitted concentration of half-maximal effect
# Method in brief: as §1
# [15] = A CellTox Green Cytotoxicity Assay to monitor cytotoxicity in HepG2 cells - 24 hour (AID 1224878); note: nearly all actives have a fitted effect of over 45% in size; note: potency is the fitted concentration of half-maximal effect
# Method in brief: as §6
# [16] = A CellTox Green Cytotoxicity Assay to monitor cytotoxicity in HepG2 cells - 40 hour (AID 1224879); note: nearly all actives have a fitted effect of over 40% in size; note: potency is the fitted concentration of half-maximal effect
# Method in brief: as §6
# [17] = qHTS RealTime-Glo MT Cell Viability Assay in HEK293 cells - 0 hour (AID 1224880); note: nearly all actives have a fitted effect of over 45% in size; note: potency is the fitted concentration of half-maximal effect
# Method in brief: as §5
# [18] = qHTS assay to identify small molecule agonists of the estrogen related receptor (ERR) signaling pathway from Tox21 library (AID 1224849; calls by dose curve; note: nearly all actives have a fitted effect of over 15% in size); conditions: ERR reporter cell line, ONE-Glo luciferase, 18 h; at 92.4 µM (top of the series) unless noted
# Method in brief: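 Quantitative HTS in agonist format: NTP ERR cell line, compounds transferred in DMSO after 6 h plating, 18 h incubation at 37 C, ONE-Glo luminescence endpoint.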
# [19] = qHTS assay to identify small molecule antagonists of the estrogen related receptor (ERR) signaling pathway from Tox21 library (AID 1224848); note: nearly all actives have a fitted effect of over 50% in size; note: potency is the fitted concentration of half-maximal effect
# Method in brief: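 Compounds dissolved in DMSO are pin-transferred onto ERR reporter cells (2,000 per well) that have settled for 6 h at 37 C. Plates then incubate 18 h at 37 C before ONE-Glo luciferase reagent and a luminescence read 30 min later.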
# [20] = qHTS assay to identify small molecule agonists of the hypoxia (HIF-1) signaling pathway (AID 1224846; active = well fitted activation curve with a large enough effect in the signal ratio in the repeat runs, not every such curve was filed as active; the % refers to the signal ratio)
# Method in brief: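 Agonist mode reporter screen. ME-180 cells stably expressing bla under HRE control received test compounds in DMSO for 17 hrs (37C, 5% CO2), and beta-lactamase activity was then detected with the CCF4-AM FRET substrate.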
structure (smiles),measurement,setting,value
COC(=O)/C=C(\C)OP(=O)(OC)OC,Potency,[1],inactive
same,Potency,[2],inactive
same,Potency,[3],inactive
same,Potency,[4],inactive
same,Potency,[5],inactive
same,Potency,[6],inactive
same,Potency,[7],inactive
same,Potency,[8],inactive
same,Potency,[9],inactive
same,Potency,[10],inactive
same,max response,[11],-4% (inactive)
same,Potency,[12],inactive
same,Potency,[13],inactive
same,Potency,[14],inactive
same,Potency,[15],inactive
same,Potency,[16],inactive
same,Potency,[17],inactive
CCN(CC)C(=S)S,Potency,[1],19.7 µM (active) and 8.66 µM (active) and 9.77 µM (active)
same,Potency,[2],inactive
same,Potency,[3],inactive
same,Potency,[4],inactive and 21.9 µM (active)
same,Potency,[5],24.8 µM (active) and 4.87 µM (active) and 11 µM (active)
same,Potency,[6],inactive
same,Potency,[7],inactive and 21.9 µM (active)
same,Potency,[8],17.5 µM (active) and 4.34 µM (active) and 9.77 µM (active)
same,Potency,[9],inactive
same,Potency,[10],inactive
same,Potency,[11],24.8 µM (active) and 4.34 µM (active) and 11 µM (active)
same,Potency,[13],inactive
same,Potency,[14],inactive and 21.9 µM (active)
same,Potency,[15],inactive and 7.72 µM (active) and 21.9 µM (active)
same,Potency,[16],17.5 µM (active) and 6.13 µM (active) and 19.5 µM (active)
same,Potency,[17],inactive
CCC[CH2][Sn]([CH2]CCC)([CH2]CCC)[O][Sn]([CH2]CCC)([CH2]CCC)[CH2]CCC,Potency,[1],479 nM (active)
same,Potency,[2],0.278 µM (active)
same,Potency,[3],0.278 µM (active)
same,"activity change, positive = activation",[18],-60.2% [at 8.39 µM] (inactive)
same,Potency,[4],0.603 µM (active)
same,Potency,[5],0.17 µM (active)
same,cytotoxicity,[6],2.58% [at 6.97 µM] (inactive)
same,Potency,[7],0.537 µM (active)
same,Potency,[8],302 nM (active)
same,Potency,[9],0.214 µM (active)
same,Potency,[10],0.956 µM (active)
same,Potency,[11],151 nM (active)
same,Potency,[12],0.427 µM (active)
same,Potency,[13],0.603 µM (active)
same,Potency,[14],0.537 µM (active)
same,Potency,[16],0.537 µM (active)
CCCCN(CCCC)C(=S)[S-].CCCCN(CCCC)C(=S)[S-].[Ni+2],Potency,[1],inactive
same,Potency,[2],inactive
same,Potency,[3],inactive
same,Potency,[19],inactive
same,Potency,[4],inactive
same,Potency,[5],inactive
same,Potency,[6],inactive
same,Potency,[7],inactive
same,Potency,[8],inactive
same,Potency,[9],inactive
same,Potency,[10],inactive
same,max response,[11],-23% (inactive)
same,Potency,[12],inactive
same,Potency,[14],inactive
same,Potency,[15],inactive
same,Potency,[16],inactive
same,Potency,[17],inactive
C[C@]12C/C(=C/O)C(=O)C[C@@H]1CC[C@@H]1[C@@H]2CC[C@@]2(C)[C@H]1CC[C@]2(C)O,Potency,[1],24.8 µM (active) and 19 µM (active)
same,Potency,[2],90.6 µM (active)
same,Potency,[3],inactive
same,Potency,[4],inactive
same,Potency,[5],inactive
same,Potency,[6],inactive
same,Potency,[7],inactive
same,Potency,[8],49.4 µM (active) and inactive
same,Potency,[9],inactive
same,Potency,[10],inactive
same,max response,[11],-17.5% (inactive)
same,Potency,[13],inactive
same,Potency,[14],inactive
same,Potency,[15],inactive
CCN1CCC2(CC1)COc1cc3c(cc12)N(C(=O)c1ccc(-c2ccc(-c4nnc(C)o4)cc2C)cc1)CC3,Potency,[1],20200 nM (active)
same,Potency,[2],inactive
same,Potency,[3],104 µM (active)
same,Potency,[19],10 µM (active)
same,"activity change, positive = activation",[18],-74.2% (inactive)
same,Potency,[5],11.3 µM (active)
same,Potency,[6],inactive
same,Potency,[7],45.2 µM (active)
same,Potency,[8],40300 nM (active)
same,Potency,[9],18 µM (active)
same,Potency,[11],11300 nM (active)
same,Potency,[12],50.7 µM (active)
same,Potency,[14],45.2 µM (active)
same,Potency,[16],45.2 µM (active)
same,Potency,[17],25.4 µM (active)
COP(=O)(OC)O/C(=C\Cl)c1cc(Cl)c(Cl)cc1Cl,Potency,[1],inactive
same,Potency,[2],inactive
same,Potency,[3],inactive
same,"activity change, positive = activation",[18],-68.1% (inactive)
same,Potency,[5],inactive
same,Potency,[6],inactive
same,Potency,[8],inactive
same,Potency,[9],inactive
same,max response,[11],0.507% (inactive)
same,Potency,[12],inactive
same,Potency,[13],inactive
COC(=O)N(OC)c1ccccc1COc1ccn(-c2ccc(Cl)cc2)n1,Potency,[1],inactive
same,Potency,[2],inactive
same,Potency,[3],1.27 µM (active)
same,"activity change, positive = activation",[18],-52.1% (inactive)
same,Potency,[4],inactive
same,Potency,[5],21.9 µM (active)
same,Potency,[6],inactive
same,Potency,[7],inactive
same,Potency,[12],inactive
same,Potency,[13],inactive
same,Potency,[14],inactive
same,Potency,[15],inactive
same,Potency,[16],inactive
same,Potency,[17],inactive
O=[N+]([O-])[O-].[Tl+],Potency,[1],inactive
same,Potency,[2],inactive
same,Potency,[20],inactive
same,Potency,[4],inactive
same,Potency,[6],inactive
same,Potency,[7],inactive
same,Potency,[8],inactive
same,Potency,[9],inactive
same,Potency,[10],inactive
same,Potency,[12],inactive
same,Potency,[13],inactive
same,Potency,[14],inactive
same,Potency,[15],inactive
same,Potency,[16],inactive
same,Potency,[17],inactive
COc1ccc2c(c1OC)C(=O)O[C@@H]2[C@H]1c2cc3c(cc2CCN1C)OCO3,Potency,[1],inactive
same,Potency,[2],inactive
same,Potency,[3],inactive
same,Potency,[4],inactive
same,Potency,[5],inactive
same,Potency,[6],inactive
same,Potency,[7],inactive
same,Potency,[8],inactive
same,Potency,[9],inactive
same,Potency,[10],inactive
same,max response,[11],1.56% (inactive)
same,Potency,[12],inactive
same,Potency,[13],inactive
same,Potency,[14],inactive
same,Potency,[15],inactive
same,Potency,[16],inactive
same,Potency,[17],inactive
c1ccc2c(c1)cc1ccc3cccc4ccc2c1c34,Potency,[1],inactive
same,Potency,[2],inactive
same,Potency,[3],inactive
same,Potency,[19],inactive
same,"activity change, positive = activation",[18],61.3% (active)
same,Potency,[4],inactive
same,Potency,[5],inactive
same,Potency,[6],inactive
same,Potency,[7],inactive
same,Potency,[8],inactive
same,Potency,[10],inactive
same,max response,[11],-10.6% (inactive)
same,Potency,[12],inactive
same,Potency,[13],inactive
same,Potency,[14],inactive
same,Potency,[16],7.05 µM (active)
same,Potency,[17],inactive
CCNc1nc(NC(C)C(C)C)nc(SC)n1 (stereo not given),Potency,[1],inactive
same,Potency,[2],inactive
same,Potency,[20],inactive
same,Potency,[4],inactive
same,Potency,[5],inactive
same,Potency,[6],inactive
same,Potency,[7],inactive
same,Potency,[8],inactive
same,Potency,[10],inactive
same,Potency,[12],inactive
same,Potency,[13],inactive
same,Potency,[14],inactive
same,Potency,[15],inactive
same,Potency,[16],inactive
same,Potency,[17],inactive
CN1[C@@H]2CC[C@H]1CC(O)C2 (stereo not given in full),Potency,[1],inactive
same,Potency,[2],inactive
same,Potency,[3],inactive
same,Potency,[4],inactive
same,Potency,[5],inactive
same,Potency,[6],inactive
same,Potency,[7],inactive
same,Potency,[8],inactive
same,Potency,[9],inactive
same,Potency,[10],inactive
same,max response,[11],15.4% (inactive)
same,Potency,[12],inactive
same,Potency,[13],inactive
same,Potency,[14],inactive
same,Potency,[16],inactive
same,Potency,[17],inactive
